This is one part of a sample in which hits are shown more often than they occur.
Pf Dd2 inh: inhibitors of Plasmodium falciparum Dd2 growth; Potency, µM (titrated, usually from 28.9 µM), without a hit: top-dose activity, negative = inhibition, hits mostly inhibitors; P. falciparum Dd2 growth, SYBR Green, 72 h; AID 1347417; actives 4.3% (n = 120,000); active = well fitted inhibition curve with a large enough effect;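 note: plate controls were DMSO vehicle for no effect and reference drug for full effect; nearly all actives have a fitted effect of over 65% in size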
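Infected erythrocytes (Dd2, 0.3% parasitemia, 2.5% hematocrit final) are added to compound in RPMI-1640/Albumax II medium, grown 72 h at 37C in low oxygen, then lysed with saponin/Triton-X containing SYBR Green and read by fluorescence.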
Numbers without * were called inactive; i = inactive; [ ] = dose if it differs, or a comment. Potency is the fitted concentration of half-maximal effect.

SMILES	Pf Dd2 inh
COc1ccc(-c2ccnc(N[C@H]3CO[C@H]4[C@@H]3OC[C@@H]4NC(=O)NCc3ccccc3)n2)cc1	5.01µM*
CCCOCc1cc(CN2CCN(c3ccccc3OC)CC2)c(O)c2ncccc12	2.82µM*
CC(C)c1ccc(S(=O)(=O)c2nnn3c2nc(N2CCOCC2)c2ccccc23)cc1	-28.7%
CC1(C)[C@H](Cc2cc(CN3CCN(c4ccccc4)CC3)on2)C[C@@H]1NCC1CC1	i
COc1ccc(CCN2C(=O)N(c3ccc(C)cc3)C(=O)C2CC(=O)Nc2ccc(F)cc2)cc1 (stereo not drawn)	-19.9%
Cc1ccc(C(=O)N(C)C2CCCc3ccccc32)cc1 (stereo not drawn)	i
Cc1ccc(C)c(CN2C(=O)c3ccccc3S(=O)(=O)c3ccc(C(=O)N4CCN(c5ccccc5)CC4)cc32)c1	5.62µM*
Cc1noc(C)c1CNC(=O)C1CCCNC1 (stereo not drawn)	8.0%
CC(C)NC(=O)N1CCOc2ccc(CCC(=O)NC3CCS(=O)(=O)C3)cc2C1 (stereo not drawn)	4.8%
Cc1nc(-c2cccc(Cl)c2)n(CC(=O)NC(C)C)c(=O)c1CCO	-12.5%
O=C(NCCn1cccc1-c1nc(-c2ccc3c(c2)OCO3)no1)c1ccc2c(c1)OCO2	12.6µM*
O=C(COc1ccccc1)N1CCC(O)(c2csc(CN3CCc4ccccc4C3)n2)CC1	-7.8%
COc1ccc(Nc2n[nH]c(C(O)c3cccc(C(F)(F)F)c3)n2)cn1 (stereo not drawn)	1.8%[44.1 µM]
O=C(Nc1cccc(C(F)(F)F)c1)O[C@@H]1CO[C@H]2[C@@H]1OC[C@@H]2n1cc(-c2ccccn2)nn1	10µM*
CCNC(=O)NC[C@H]1O[C@H](Cc2cc(CN3CCOCC3)on2)CC[C@@H]1O	-9.5%[44.1 µM]
O=C(NC1CCCN(c2cc(-c3ccccc3)[nH]n2)C1)c1ccc2c(c1)OCO2 (stereo not drawn)	i
COc1cc2c(cc1OC)C(CNC(=O)Nc1ccc(C)cc1)N(C(=O)NC(C)C)CC2 (stereo not drawn)	-9.8%
O=C1Nc2ccc(-c3ccccc3F)cc2C(=O)N2CCN(C(=O)C3CCNCC3)C[C@H]12	-4.0%[44.1 µM]
CCc1ccc2c(c1)c(=O)c(C(=O)c1ccc(C)cc1)cn2CC(=O)Nc1ccccc1C	-1.6%
CCCOc1nccnc1NC1CCN(C(=O)C2CCCO2)CC1 (stereo not drawn)	i[5.79 µM]
CC(C)(C)c1[nH]nc2c1C(c1ccnc3ccccc13)CC(=O)N2 (stereo not drawn)	-11.7%
O=C(Nc1ccc(F)c(Cl)c1)c1cc(S(=O)(=O)N2CCCc3ccccc32)ccc1F	10µM*
Cc1cc(C)cc(-n2c(SCC(=O)Nc3nnc(C)s3)nc3c([nH]c4ccccc43)c2=O)c1	7.5%
CC1=NOC2(CCN(C(=O)c3ccc(C(F)(F)F)cc3)CC2)C1	13.1%[44.1 µM]
COc1ccc(NC(=O)O[C@@H]2CO[C@H]3[C@@H]2OC[C@@H]3Nc2nccc(-c3cccc(C#N)c3)n2)cc1	-19.7%
SMILES	Pf Dd2 inh
CCCN(CC1CCOC1)C(=O)NCCc1ccccc1 (stereo not drawn)	18.4%[5.79 µM]
COc1ccc(C(=O)N[C@H]2CO[C@H]3[C@@H]2OC[C@@H]3n2nnnc2Oc2cccc(N(C)C)c2)cc1	i
CCc1cccc(NC(=O)N2C[C@@H](F)C[C@H]2C(=O)N2CCCCC2)c1	2.1%
c1cc2c(cc1CN1CCCCCC1)CNCCO2	-35.7%
CC1=C[C@@H](CNC(=O)COCC(=O)O)[C@H](C(C)C)C[C@H]1Cc1nc2ccc(F)cc2[nH]1	9.0%[44.1 µM]
Cc1ccc(CNC2(Cc3cc(-c4ccccn4)on3)COC2)o1	3.5%[44.1 µM]
COc1ccccc1NC(=O)CN1CCC(O)(c2ccc(C)cn2)CC1	-8.1%
O=C(Nc1ccc2ncnc(N3CCCC3)c2c1)c1ccc(F)cc1Cl	i
Fc1ccc(-c2cc(CC3(NCc4cccnc4)COC3)no2)cc1	-11.1%[44.1 µM]
O=C(c1c(OCC2CC2)cc(=O)n2c1CCCCC2)N1CCc2ccccc2C1	i
COCCNC(=O)c1cnn(-c2ccc(C)cc2C)c1C1CCN(C(=O)OC(C)(C)C)CC1	-12.6%
CC(=O)N1C(=O)COC[C@@H]1[C@H](O)c1ccc(NC(=O)C2CCC2)cc1	22.6%[44.1 µM]
CSc1cccc(NC(=O)Nc2cccc(-c3ccc(N4CCCC4)nn3)c2)c1	-0.1%
CC(=O)Nc1cccc(-c2cc(C3=CCOCC3)c3cncn3c2)c1	i
Cc1ccc(C(=O)c2oc3ccccc3c2NC(=O)COc2ccc(Cl)c(C)c2)cc1	35.8%
CCN1CCN(CCCNC(=O)c2cnn(-c3ccccc3)c2C2CCN(C(=O)OC(C)(C)C)CC2)CC1	-29.4%
Cc1ccc(C2Cn3nnc(C(=O)N4CCC(C(=O)NC5CCN(C)CC5)CC4)c3CO2)cc1 (stereo not drawn)	1.0%
COc1ccc(NC(=O)Cn2c(-c3ccc(F)cc3)nc(C)c(CCO)c2=O)cc1Cl	-24.1%
CN(C)c1nccnc1OC1CCN(C(=O)c2ccn[nH]2)C1 (stereo not drawn)	-12.2%
COc1cc2c(cc1OC)C(COc1ccc3c(C)cc(=O)oc3c1)N(C(=O)c1cccc(OC)c1OC)CC2 (stereo not drawn)	8.91µM*
Cc1nn(C)c2nc(-c3ccccn3)nc(NCC(c3ccco3)N(C)C)c12 (stereo not drawn)	8.91µM*

Screening data (PubChem)
